Source: PubChem BioAssay AID571 (The Scripps Research Institute Molecular Screening Center, 2007)
Screen size: about 65,000 compounds; about 640 (0.98%) were called active.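 The calls were made as follows: active = inhibition above a set limit, the mean inhibition across every tested compound plus 3 SD (cut at about 29% in these data); inactive = the rest.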 Shown is part of a subset that was picked to be rich in actives.

Each compound was assayed against 5-hydroxytryptamine receptor 1E (Homo sapiens) (UniProt P28566) (assay: 5-HT1E receptor antagonists, primary screen, cell-based, HTS (AID 571;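 also: signal is the 460 over 535 nm emission ratio of beta-lactamase substrate; 0% = agonist plus DMSO wells and 100% = wells without agonist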)). Details: CHO 5-HT1E Ga15 NFAT-bla reporter, FRET, antagonist; at 6 µM; active compounds read high.
Sequence of 5-hydroxytryptamine receptor 1E (Homo sapiens) (P28566 whole entry, looked up): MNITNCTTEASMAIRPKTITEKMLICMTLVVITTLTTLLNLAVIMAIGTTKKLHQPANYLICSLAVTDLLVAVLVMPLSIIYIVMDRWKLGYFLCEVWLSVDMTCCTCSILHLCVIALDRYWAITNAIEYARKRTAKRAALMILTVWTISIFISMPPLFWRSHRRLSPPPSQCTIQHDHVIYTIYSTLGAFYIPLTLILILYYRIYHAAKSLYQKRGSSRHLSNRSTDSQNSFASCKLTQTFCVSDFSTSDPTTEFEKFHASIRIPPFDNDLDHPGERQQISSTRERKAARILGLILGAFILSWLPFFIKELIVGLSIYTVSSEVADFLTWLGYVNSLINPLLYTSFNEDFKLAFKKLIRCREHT
With `CC(=O)NCCc1ccc(S(=O)(=O)N(C)C2CCS(=O)(=O)C2)cc1` (centres undefined) the inhibition was -8.57% (inactive).
`Cc1ccc(-n2ncc3c(N4CCN(c5ccc(F)cc5)CC4)ncnc32)c(C)c1` was tested, and the inhibition was 5.14% (inactive).
`CCCc1nc2ccccc2c(C(=O)OCc2nnc(-c3cc(OC)c(OC)c(OC)c3)o2)c1CC` was tested, and the inhibition was 23% (inactive).
For `CCCCOc1ccc(C(C)(O)CCN2CCOCC2)cc1` (centres undefined), the inhibition was 2.45% (inactive).
`COC(=O)Nc1nc2ccc(Sc3ccccc3)cc2[nH]1` was tested, and the inhibition was 65.7% (active).
With `CCC(=O)Nc1ccc(C(=O)CSc2nnc(CNc3ccc(Cl)cc3)o2)cc1OC` the inhibition was 1.52% (inactive).
For `Cc1ccccc1NC(=O)Cc1nnc(SCC(=O)N2CCN(c3ccccc3)CC2)n1C`, the inhibition was 2.63% (inactive).
For `COC(=O)c1c(NC(=O)CSc2nc3c(c(=O)n(C)c(=O)n3C)n2C(C)C)sc(C)c1C`, the inhibition was -1.61% (inactive).
With `COC(=O)c1ccc(CSc2ccccc2C)o1` the inhibition was 1.46% (inactive).
`COC(=O)c1ccccc1NC(=O)Cn1nc(C(F)(F)F)c2c1CCC2` was tested, and the inhibition was -3.25% (inactive).
For `COc1cc(N=Cc2c(O)[nH]c3ccccc23)cc(OC)c1OC`, the inhibition was 4.31% (inactive).
For `COC(=O)Cc1nc2ccccc2[nH]1`, the inhibition was -1.34% (inactive).
`COC(=O)c1ccc(NC(=O)CN(c2ccc(C)cc2)S(=O)(=O)c2c(C)n[nH]c2C)cc1` was tested, and the inhibition was 3.08% (inactive).
In the case of `Cc1ccc2c(c1)N(CCCC(=O)NCc1cccnc1)C(=O)CO2`, the inhibition was 10.1% (inactive).
In the case of `CCOC(=O)c1ccc(-c2ccc(C(=O)Nc3cccnc3)o2)cc1`, the inhibition was 10.9% (inactive).
With `c1ccc(-c2cn3cccnc3n2)cc1` the inhibition was -0.19% (inactive).
In the case of `Cc1nc2sc(C(c3ccco3)N3CCC4(CC3)OCCO4)c(O)n2n1` (centres undefined), the inhibition was -11.1% (inactive).
With `CCSc1nc(C)nc2c1oc1ccccc12` the inhibition was 10.3% (inactive).
With `Cc1nnc(SCC(=O)NCc2cccs2)[nH]c1=O` the inhibition was 2.95% (inactive).
With `COC(=O)c1ccc(NCC(=O)c2ccccc2)cc1` the inhibition was -2.89% (inactive).
For `COc1ccc(-c2nnco2)cc1OC`, the inhibition was 3.01% (inactive).
For `CCOc1cc(C(=O)N2CCc3cc(OC)c(OC)cc3C2)ccc1OC(F)F`, the inhibition was 90.1% (active).
`COc1ccc(NC(=O)c2c(SC)nsc2SC)cc1` was tested, and the inhibition was 3.42% (inactive).
For `COc1cc2c(cc1OC)C(c1ccc(C)o1)CC(=O)N2` (centres undefined), the inhibition was 11.3% (inactive).
With `CC(C)(C)c1cc(C(=O)NCc2cccnc2)ccn1` the inhibition was -1.08% (inactive).
With `CC1CCCC(C)N1CCCNC(=O)c1cc2c(=O)n(C)c3ccccc3c2n1C` (centres undefined) the inhibition was -8.37% (inactive).
With `CCCn1c(C(O)c2ccc(OCC)cc2)nc2ccccc21` (centres undefined) the inhibition was -10.8% (inactive).
With `O=S(N1CCCCCC1)C12CC3CC(CC(C3)C1)C2` (centres undefined) the inhibition was -12.6% (inactive).
In the case of `COc1c(C)cccc1C(=O)Nc1cc(Cl)ccc1N1CCOCC1`, the inhibition was 0.53% (inactive).
`NC(=O)C1(N2CCCCC2)CCN(C(=O)c2ccc(C#Cc3ccccc3)o2)CC1` was tested, and the inhibition was 2.52% (inactive).
`CCOc1ccc(N2C(=O)CC(N(O)c3ccccc3)C2=O)cc1` (centres undefined) was tested, and the inhibition was -13.5% (inactive).
For `COc1ccc(N(CC(=O)NC2CCCCCCC2)S(=O)(=O)c2c(C)nn(C)c2C)cc1`, the inhibition was -13.7% (inactive).
`COC(=O)c1ccc(NC(=O)CSc2nnc(Cc3cccn3C)n2-c2ccc(F)cc2)cc1` was tested, and the inhibition was -7.1% (inactive).
In the case of `COc1ccc2c(c1OC)C(=O)N(c1ncn[nH]1)C2`, the inhibition was -0.04% (inactive).
`O=C(c1ccco1)N1CCN(CC(=O)N(C2CCCCC2)C2CCS(=O)(=O)C2)CC1` (centres undefined) was tested, and the inhibition was 16.6% (inactive).
With `Oc1ccc2nc(Cc3ccccc3)[nH]c2c1` the inhibition was -16.1% (inactive).
`O=C(CNC(=O)c1ccc(Cl)cc1Cl)NCC(=O)Nc1ccccc1N1CCOCC1` was tested, and the inhibition was 5.85% (inactive).
`Cc1nc2cc(-c3ccc(F)cc3)nn2c(N2CCOCC2)c1C` was tested, and the inhibition was -1.31% (inactive).
For `COc1ccccc1N(C(=O)Cn1nnc2ccccc21)C(C(=O)NCc1ccco1)c1ccc(C)o1` (centres undefined), the inhibition was 12.3% (inactive).
In the case of `O=C(CSc1nnc(-c2ccncc2)n1C1CCCCC1)Nc1ccccc1`, the inhibition was -9.37% (inactive).
`O=C(NCc1ccco1)c1cccn2c(=O)c3cc(Br)ccc3nc12` was tested, and the inhibition was 11.4% (inactive).
In the case of `Fc1ccc2nc(N3CCCCC3)sc2c1`, the inhibition was 1.55% (inactive).
In the case of `CCOC(=O)C1CCCN(C(=O)c2cncc(Br)c2)C1` (centres undefined), the inhibition was 3.85% (inactive).
`O=C(Nc1ccccc1N1CCCCC1)c1cccc(F)c1` was tested, and the inhibition was -0.39% (inactive).
With `CN(C)c1nc(N)nc(CSc2nnnn2-c2cccc3ccccc23)n1` the inhibition was 30.2% (active).
With `COC(=O)C1(S(=O)(=O)C2(C(=O)OC)CCCC2)CCCC1` the inhibition was -13% (inactive).
For `COc1ccc(OC)c(N=Cc2c(O)[nH]c3ccccc23)c1`, the inhibition was 39.8% (active).
For `CCSC1=C(C#N)C(=O)n2c1cc1c2CCCC1`, the inhibition was -0.37% (inactive).
For `COc1ccc2[nH]c3c(=O)n(Cc4ccco4)cnc3c2c1`, the inhibition was 9.2% (inactive).
`CC(NC(=O)c1ccco1)C(=O)Nc1nc(-c2ccccn2)cs1` (centres undefined) was tested, and the inhibition was -4.44% (inactive).
`Cc1ccccc1NC(=O)c1cc(S(=O)(=O)N2CCOCC2)cs1` was tested, and the inhibition was -6.32% (inactive).
For `CCOc1ccccc1NC(=O)C1CCC(CNc2c(N3CCOCC3)c(=O)c2=O)CC1` (centres undefined), the inhibition was -7.97% (inactive).
In the case of `CCn1c(=O)cc(OCC(=O)NCCCN2CCN(c3cccc(Cl)c3)CC2)c2ccccc21`, the inhibition was -1.38% (inactive).
`CC12C(=O)N(n3cnnc3)C(=O)C1C1C=CC2C1` (centres undefined) was tested, and the inhibition was 8.42% (inactive).
`C=CCSc1nnc(Cn2c(=O)sc3ccccc32)n1C` was tested, and the inhibition was 1.57% (inactive).
`O=C(Cn1nnc2ccccc2c1=O)Nc1cc(C(F)(F)F)ccc1N1CCOCC1` was tested, and the inhibition was 5.96% (inactive).
For `COc1ccc(CCn2c(NCCCN3CCOCC3)nc3c2c(=O)[nH]c(=O)n3C)cc1`, the inhibition was -6.49% (inactive).
For `CSc1sc(C)cc1C1C(C#N)=C(N)N(c2cccnc2)C2=C1C(=O)CCC2` (centres undefined), the inhibition was 24.6% (inactive).
For `Cc1cccc(NC(=O)CSc2nnc(NC(=O)CN3CCOCC3)s2)c1`, the inhibition was -3.22% (inactive).
For `COC(=O)c1ccc(CSc2nc3ccccc3c(=O)n2-c2cccc(OC)c2)o1`, the inhibition was 39.7% (active).
In the case of `C/C(CC(O)(/C=N/O)c1ccccc1)=N\O` (centres undefined), the inhibition was 1.85% (inactive).
`Cc1ccc(NC(=O)N2CCC(C(=O)NCc3ccc(F)cc3)CC2)cc1` was tested, and the inhibition was -1.42% (inactive).
In the case of `CCN(CC)C(=O)N1CCN(C(=O)c2ccc(C)cn2)CC1`, the inhibition was -13.6% (inactive).
In the case of `COC(=O)c1ccc(NC(=O)CSc2nnc(-c3ccncc3)n2C)cc1`, the inhibition was -4.91% (inactive).
For `COc1ccc(Nc2oc(-c3ccccc3Cl)nc2C#N)cc1`, the inhibition was 75% (active).
In the case of `CCN1CCN(C(=O)c2ccccc2N(C)S(=O)(=O)c2ccc(C)cc2)CC1`, the inhibition was -11.1% (inactive).
For `O=C(CSc1nnc(-c2c[nH]c3ccccc23)n1-c1ccc(F)cc1)NCc1ccco1`, the inhibition was 6.88% (inactive).
In the case of `COc1ccc(Br)cc1S(=O)(=O)N1CCN=C1C`, the inhibition was -3.84% (inactive).
For `CC(C)C[C@H](NC(=O)NCCc1ccc(Cl)cc1)C(=O)O`, the inhibition was 0.25% (inactive).
In the case of `COc1ccc(S(=O)(=O)NC(CC(=O)NCc2ccccc2OC)c2ccco2)cc1` (centres undefined), the inhibition was -1.55% (inactive).
For `CSc1nnc(CNC(=O)c2ccccc2)n1-c1ccc(F)cc1`, the inhibition was 4.06% (inactive).
In the case of `CCSc1ncnc2c(C#N)c3n(c12)CCCCC3`, the inhibition was 47.6% (active).
In the case of `CCN(CC(=O)NCc1cccs1)c1nnnn1-c1ccccc1`, the inhibition was 28.8% (active).
In the case of `CCOC(=O)c1sc(NC(=O)CSc2ncccn2)c(C#N)c1C`, the inhibition was -1.65% (inactive).
With `N=c1n(Cc2ccc(Cl)cc2)c2ccccc2n1CC(O)c1ccco1` (centres undefined) the inhibition was -1.68% (inactive).
For `Cc1cc(Nc2cccc(F)c2)n2ncnc2n1`, the inhibition was -1.52% (inactive).
In the case of `Cc1ccc(-c2c3c(=O)n(C)c(=O)n(C)c3cn2-c2ccccc2O)cc1`, the inhibition was 4.09% (inactive).
For `O=C1CCCN1CCCNc1ncnc2c1[nH]c1ccccc12`, the inhibition was 4.24% (inactive).
In the case of `C=CCn1c(COc2ccccc2C)nnc1SCC(=O)O`, the inhibition was 10.3% (inactive).
In the case of `CCCCNC(=O)CSc1nccn1Cc1ccccc1`, the inhibition was 3.33% (inactive).
With `CCc1nc(N2CCN(c3nc(C)cc(C)n3)CC2)c2oc3ccccc3c2n1` the inhibition was 4.92% (inactive).
In the case of `CC(=O)c1ccc(Oc2cc(C)nc(-n3nc(C)cc3C)n2)cc1`, the inhibition was 78.3% (active).
With `COc1ccc(C)c(Cn2c(-c3nonc3N)nc3ccccc32)c1` the inhibition was 33.6% (active).
For `Cn1c(-c2ccco2)nc2cc3ccccc3cc21`, the inhibition was 1.87% (inactive).
In the case of `COCCOC(=O)C1=C(C)NC(=O)CC1c1cc2c(cc1Br)OCO2` (centres undefined), the inhibition was -1.17% (inactive).
`COc1cc(-c2nnc(Cn3cc(C(F)(F)F)ccc3=O)o2)cc(OC)c1OC` was tested, and the inhibition was 29% (active).
With `CCOCCN(C=O)c1cccc(OC)c1` the inhibition was -9.77% (inactive).
With `COc1ccc(CSc2nc(N3CCOCC3)c3c(c2C#N)CC(C)(C)OC3)cc1` the inhibition was -10.9% (inactive).
With `COc1cccc(NC(=O)Cn2cnc3sc(C)c(S(=O)(=O)N4CCN(C)CC4)c3c2=O)c1` the inhibition was -6.2% (inactive).
For `Fc1ccc2[nH]c3c(N4CCSCC4)ncnc3c2c1`, the inhibition was 54.9% (active).
With `CCCCC(=O)Nc1ccc2c(c1)C(=O)NC2=O` the inhibition was 44% (active).
In the case of `Cn1nc(-c2ccc(N3CCOCC3)c(NC(=O)c3ccccc3)c2)c2ccccc2c1=O`, the inhibition was 29.7% (active).
In the case of `COc1ccc(C)cc1S(=O)(=O)NC1CCCCC1`, the inhibition was -3.9% (inactive).
`Cn1cccc1Cc1nnc(SCC(=O)NCc2ccc3c(c2)OCO3)n1CCc1ccccc1` was tested, and the inhibition was -2.19% (inactive).
`CCn1c(SCC(=O)c2ccc(Cl)s2)nnc1-c1cccs1` was tested, and the inhibition was 3.04% (inactive).
With `CCOC(=O)c1cnc(-n2nc(C)cc2C)nc1Nc1cccc(C(C)=O)c1` the inhibition was -0.9% (inactive).
`O=C(CC1CCCCC1)Nc1c2c(nn1-c1ccc(F)cc1)CS(=O)(=O)C2` was tested, and the inhibition was 3.57% (inactive).
With `CCOC(=O)c1cc(-c2nnc(-c3cc(OC)c(OC)c(OC)c3)o2)c(C)nc1C` the inhibition was -9.6% (inactive).
With `Cc1cc(C)n(-c2ccc(Cl)c(C(=O)O)n2)n1` the inhibition was 4.5% (inactive).
With `COc1ccccc1-c1nc(C(F)(F)F)c(OC)o1` the inhibition was -6.75% (inactive).
In the case of `O=C(CNS(=O)(=O)c1cccc(C(F)(F)F)c1)Nc1ccccc1F`, the inhibition was -3.72% (inactive).
With `C/C(=C\C(=O)c1cccnc1)Nc1ccc(C)c(C)c1` the inhibition was -0.61% (inactive).
In the case of `CN=C1SC(C(=O)O)CC(=O)N1C` (centres undefined), the inhibition was 1.76% (inactive).
For `O=C(Nc1cc(C(F)(F)F)ccc1Cl)c1cc(C2CC2)on1`, the inhibition was -9.73% (inactive).
`CCC(=O)N(Cc1cc2cc(OC)ccc2[nH]c1=O)c1ccccc1C` was tested, and the inhibition was 15.6% (inactive).
With `COc1cc(NS(=O)(=O)c2ccccc2)ccc1-n1nc(C)cc1C` the inhibition was -6.22% (inactive).
With `COc1ccc(-c2cc(C(F)(F)F)nc(S(C)(=O)=O)n2)cc1OC` the inhibition was 70.8% (active).
`CC(=O)NC(C)(C)C1CC=C(C)/C(=N\O)C1` (centres undefined) was tested, and the inhibition was 6.93% (inactive).
For `COc1ccc(-c2c3c(=O)n(C)c(=O)n(C)c3cn2-c2cccc(OC)c2)cc1`, the inhibition was 6.73% (inactive).
